# From PubChem BioAssay AID602449 (Sanford-Burnham Center for Chemical Genomics, 2012)
# The whole screen tested about 360,000 compounds, of which about 5,000 (1.4%) were called active.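 The calls were made as follows: active = inhibition of 50% or more, scaled per plate between neutral and stimulator controls; inactive = the rest.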 The list comes from a sample in which actives are over-represented; it also holds similar structures and randomly drawn compounds.
# Test: blockers of Ca2+-induced mitochondrial swelling – biochemical, isolated mouse mitochondria, absorbance, primary screen (AID 602449);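 also: 0% = DMSO wells given calcium and 100% = 1 mM EGTA wells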
# Conditions: 30 min, at 10 µM, hits give high values
row,SMILES,inhibition
1,O=C(NCCCN1CCOCC1)c1cc(-c2cccc(O)c2)on1,-0.1% (inactive)
2,O=C(c1ccncc1)N1CCN(S(=O)(=O)c2cc(C(F)(F)F)cc(C(F)(F)F)c2)CC1,106% (active)
3,O=C(CNC1CCCCC1)NCC1(c2ccccc2)CCCC1,-0.9% (inactive)
4,COc1ccccc1CNC(=O)CCn1c(=O)sc2ccccc21,0.2% (inactive)
5,Fc1cccc2ncnc(OCc3ccccc3)c12,0.3% (inactive)
6,COC(=O)c1ccc(NC(=O)c2ccccc2NS(=O)(=O)c2ccccc2)cc1,102% (active)
7,Cc1ccc(Nc2c3c(nc4ccccc24)CCC3)cc1,79.8% (active)
8,COc1ccc(/C=C2/S/C(=N/N=C3\CC4CCC3(C)C4(C)C)NC2=O)cc1 (centres undefined),-1.3% (inactive)
9,Cc1cc(C)cc(OCC(=O)Nc2nc3ccc([N+](=O)[O-])cc3s2)c1,50.4% (active)
10,CCOC(=O)N1CCN(C(=O)C2CCN(c3ncnc4c3sc3cccc(F)c34)CC2)CC1,50% (active)
11,S=C(NCCc1ccccc1)NCc1ccccc1Cl,69.8% (active)
12,Clc1ncn(CCOc2ccccc2)c1Cl,-3.1% (inactive)
13,COCCSc1nnc(NC(=O)c2cc(OC)c(OC)cc2[N+](=O)[O-])s1,-2.4% (inactive)
14,CN/C(=C\[N+](=O)[O-])NCCSCc1csc(CN(C)C)n1,-1.8% (inactive)
15,Cc1cc(C(=O)NCCc2ccc(Cl)cc2)n(-c2ccccc2)n1,1% (inactive)
16,O=C(CSc1nc2ccc([N+](=O)[O-])cc2[nH]1)c1ccc(Cl)cc1,104% (active)
17,CCc1ccc(C(=O)CSc2nnc(C)c(=O)[nH]2)cc1,0.8% (inactive)
18,CCc1nccn1S(=O)(=O)c1cccc([N+](=O)[O-])c1,0.1% (inactive)
19,COC(=O)c1ccc(CNC(=O)C2CCC(=O)N(Cc3cccc(F)c3)C2)cc1 (centres undefined),-0.2% (inactive)
20,CC(NCC(=O)Nc1cc(Cl)cc(Cl)c1)c1ccccc1 (centres undefined),3.1% (inactive)

row,SMILES,inhibition
1,COCCn1c(CN2CCC(Cc3ccccc3)CC2)nc2c1c(=O)n(C)c(=O)n2C,83.7% (active)
2,COc1cc(NC(=O)c2ccccc2NS(=O)(=O)c2ccc(Cl)s2)cc(OC)c1,67% (active)
3,COCCOCCn1cnc2ccccc21,-0.6% (inactive)
4,O=C(CN1C(=O)NC2(CCCCCCC2)C1=O)NCc1ccc(F)cc1,-0.5% (inactive)
5,CCO/N=C(/C)c1c(O)cc(-c2ccccc2)n(-c2ccccc2)c1=O,8.8% (inactive)
6,Cc1ccc(CC(=O)Nc2ccc(S(=O)(=O)N3CCOCC3)cc2)cc1C,1% (inactive)
7,Cc1c(NC(=S)NCc2ccc(F)cc2)cccc1[N+](=O)[O-],96.5% (active)
8,Cc1c[n+]([O-])ccc1[N+](=O)[O-],-0.3% (inactive)
9,Cn1c(N2CCOCC2)c(C=O)c2ccccc21,-0.1% (inactive)
10,Cc1cc(C)cc(OCC(=O)Nc2ccc(S(=O)(=O)Nc3ccccn3)cc2)c1,3.7% (inactive)
11,COc1ccc(N(Cc2ccc(N(C)C)cc2)C(=O)c2ccc(S(C)(=O)=O)cc2)cc1,0.5% (inactive)
12,CCCc1ccc(-c2c(C)sc(NC(=O)c3ccnn3C)c2C#N)cc1,99.7% (active)
13,C/C(=N\N=C(N)N)c1ccc(Cl)cc1,2% (inactive)
14,CC(C)CNC(=S)Nc1ccc(F)cc1,2.1% (inactive)
15,CC(=O)Nc1cc(-c2ccc(N3CCN(C)CC3)cc2)cn2c(-c3cccc(C(=O)N(C)C)c3)cnc12,0.5% (inactive)
16,CC(C)NS(=O)(=O)c1ccc(NC(=O)c2cccnc2)cc1,-1.5% (inactive)
17,COc1nc(NC2CCCCC2)nc(N2CCCCCC2)n1,20.8% (inactive)
18,Cc1ccc(-c2cc(C(=O)NCc3cn(C)nc3C)c3cc(Br)ccc3n2)cc1,1.7% (inactive)
19,COc1cc(C2C(N3C(=O)c4ccccc4C3=O)C(=O)N2c2ccc(C)c(C)c2)cc(OC)c1OC (centres undefined),3% (inactive)
20,COc1ccc(NC(=O)CN(C)S(=O)(=O)c2ccccc2)cc1OC,-0.5% (inactive)

row,SMILES,inhibition
1,O=C(O)CSC(NC(=O)c1cccnc1)(C(F)(F)F)C(F)(F)F,-1.1% (inactive)
2,CCCc1nc2c(c(=O)c3ccccc3n2C)c(=O)n1C1CCCCCC1,77.9% (active)
3,COc1ccc(CC(=O)NC2CCSc3ccccc32)cc1OC (centres undefined),-1.7% (inactive)
4,COc1ccc([N+](=O)[O-])cc1NCC(=O)c1ccc(C)cc1,0.6% (inactive)
5,CNC(=O)c1ccsc1NC(=O)c1ccc(S(=O)(=O)N2CCc3ccccc32)cc1,0.6% (inactive)
6,CCOC(=O)C1(Cc2ccc(O)cc2)NC(c2ccccc2F)C2C(=O)N(C)C(=O)C21 (centres undefined),-1.2% (inactive)
7,NC1=NC[C@@H](Cc2ccc(O)cc2)N1CC1CCCCC1,0.7% (inactive)
8,O=C(NCCc1ccccn1)c1ccc(COc2ccccc2)o1,-1.4% (inactive)
9,COc1ccc(CCNC(=O)c2ccccc2-c2ccccc2C(=O)O)cc1OC,-0.5% (inactive)
10,Clc1ccccc1Nc1nc(NCc2cccs2)nc2ccsc12,3% (inactive)
11,Cc1ccc(NC(=O)c2cccc(S(=O)(=O)N3CCCc4ccccc43)c2)nc1,-1.2% (inactive)
12,Cc1cccc(C(=O)OCC(=O)NC(C)C2CC3CCC2C3)c1O (centres undefined),0.9% (inactive)
13,N#C/C(=C\c1cccnc1)C(=O)Nc1ccc(SC(F)F)cc1,7.2% (inactive)
14,Cc1nnc(NC(=O)Cn2c(=O)sc3ccccc32)s1,-2.7% (inactive)
15,NS(=O)(=O)c1ccc2nc(NC(=O)C3=COCCO3)sc2c1,-0.6% (inactive)
16,COc1cc(Cl)c(C)cc1NC(=O)CSc1nnc(CN2CCCC2)o1,-2% (inactive)
17,O=C(Nc1ccc2c(c1)OCCO2)C1CCCC1,-1.6% (inactive)
18,O=C(NCc1ccc2c(c1)OCO2)C12CC3CC(CC(C3)C1)C2,3.7% (inactive)
19,O=C(NC1CCN(Cc2ccccc2)CC1)c1ccc(Oc2cc(Cl)cc(Cl)c2)o1,10.6% (inactive)
